TDP1 cell CPT: growth inhibition of DT40 Tdp1-/-;hTDP1 cells with camptothecin (screen for TDP1 inhibitors); Potency, µM (series often up to 46.2 µM), for the others: at the highest dose activity change, negative = growth inhibition, usual class: inhibitors; chicken DT40 Tdp1-/-;hTDP1 cells + 20 nM CPT, ATP luminescence, 48 h; actives 12% (n = 420,000); AID 686979; also: nearly all actives have a fitted effect of over 55% in size
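Chicken DT40 Tdp1-/- cells stably complemented with human TDP1 were seeded at 400 cells/well in medium containing 20 nM camptothecin, exposed to pin-transferred compounds, and grown at 37 °C for at least 48 hr. Viability was read as ATP luminescence.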
DT40 TDP1 no CPT: qHTS for Inhibitors of human tyrosyl-DNA phosphodiesterase 1 (TDP1): qHTS in cells in absence of CPT; Potency, µM (doses to about 46.2 µM), for inactives: at the highest dose activity change, negative = growth inhibition, usual class: inhibitors; actives 15% (n = 420,000); DT40 Tdp1-/- hTDP1 cells, no CPT, ATP luminescence, 48 h; also: nearly all actives have a fitted effect of over 55% in size
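A cellular qHTS used chicken DT40 cells lacking endogenous Tdp1 but carrying stably transfected human TDP1. Compounds were applied without camptothecin, and cell growth kinetics were judged by ATP-dependent luminescence after ≥48 hr.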
VP16 counter: inhibits Gal4-VP16 luciferase reporter, ROR gamma counter-screen; Potency, µM (series often up to 53.6 µM), for inactives: at the top dose activity, negative = inhibition, actives largely listed as inhibitors; Drosophila S2 Gal4-VP16 UAS-luciferase, luminescence, 20 h; AID 2546; actives 3.5% (n = 310,000);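 also: Gal4-VP16 expression switched on by copper sulfate through the metallothionein promoter; nearly all actives have a fitted effect of over 50% in size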
12-LOX inh: ALOX12 (human) lipoxygenase inhibition. purified 12hLO, xylenol orange hydroperoxide absorbance. AID 1671190. Potency, µM (doses to about 108 µM), for the others: at the highest dose activity change, negative = inhibition, most hits filed as inhibitors. actives 1.1% (n = 580,000)
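Hydroperoxide product was detected by ferrous iron/xylenol orange as the 573 to 405 nm absorbance ratio. Arachidonic acid at 40 uM (final) was turned over for 30 min at room temperature by 150 nM human 12hLO, pH 7.0 Hepes buffer, after 15 min compound preincubation.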
RORg inh: inhibitors of mouse ROR gamma transcriptional activity. P51450. Drosophila S2 Gal4-RORgamma UAS-luciferase reporter, 20 h. Potency, µM (series often up to 53.6 µM), for inactives: at the top dose activity change, negative = inhibition, most hits filed as inhibitors. actives 5.4% (n = 310,000); also: nearly all actives have a fitted effect of over 60% in size
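A Gal4/UAS one-hybrid system in insect cells: metallothionein-promoter Gal4–ROR gamma fusion plus Photinus luciferase reporter. Copper sulfate 700 uM final, 20 hr ambient incubation, luminescent detection after 10 min with reagent.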
ELG1 repair inh: blocks ELG1-dependent DNA repair in HEK293T cells; HEK293T ELG1-luciferase reporter, luminescence, 16 h; DNA damage induced by 5-fluorouridine; Potency, µM (top dose mostly 46.1 µM), for inactives: top-dose activity change, negative = inhibition, usual class: inhibitors; actives 2.3% (n = 330,000); AID 504467; also: nearly all actives have a fitted effect of over 55% in size
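Reporter activity after DNA damage by 5-fluorouridine is monitored. Compound-treated cells incubate 16 hr at 37 °C, then ONE-Glo is added for 30 min before luminescence reading.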
The depositor's hits bear a star; ? = inconclusive; / = no result given; [ ] = remark or other dose. Most compounds without a hit are left out; they make up all but 15% or so of the library. Calls follow the shape of the dose curve; as a rule, active = well fitted curve in the direction sought with a large enough effect; inconclusive = small, poorly fitted or top-dose-only effect, or another doubt; inactive = no such curve, though single readings can be large; an effect the other way counts as inactive or inconclusive. % is scaled to controls: 0 for no effect and ±100 for the full control effect; potency is read from the fitted curve at half-maximal effect.

SMILES	TDP1 cell CPT	DT40 TDP1 no CPT	VP16 counter	12-LOX inh	RORg inh	ELG1 repair inh
COc1cccc(-c2ccc(NC(=O)C3CCCN(Cc4ccco4)C3)cc2)c1 (centres undefined)	?	16µM*	/	-20%	/	/
COc1c(Cl)cc(C(=O)Oc2cccc(C)c2)cc1Cl	/	/	/	-5%	/	/
Cn1c(=O)n(Cc2ccccc2)c(=O)c2c1[nH]c(=O)n2C	/	/	/	32%	/	/
N#Cc1cccc(NC(=O)CNc2ccccc2C(N)=O)c1	/	/	/	56%	/	/
O=C(CN(Cc1ccco1)Cc1cccs1)N1CCN(S(=O)(=O)c2cccc(F)c2)CC1	23µM*	18µM*	/	-1%	/	0%
O=C(Nc1ccc(N2CCOCC2)c(Cl)c1)c1cccc2ccccc12	/	/	/	16%	/	/
CC(C)[C@H](NC(=O)OC(C)(C)C)c1cc(C(=O)NCCc2c[nH]c3ccccc23)c(N)s1	16µM*	21µM*	/	-47%	/	/
COC(=O)c1ccc2c(c1)nc1n2[C@@H](CNC(=O)NC2CCCCC2)COC1	/	/	/	-24%[176 µM]	/	/
Cc1cc(C)cc(OCCSc2nc3ccc(NC(=O)c4cccs4)cc3s2)c1	?	21µM*	/	-21%	/	/
COC(=O)c1[nH]c2ccc(F)cc2c1NS(=O)(=O)c1ccc(OC)cc1	3.3µM*	3.3µM*	-5%	-10%	10%	?
Cc1ccccc1-c1nccc2c(=O)cc(N3CCOCC3)oc12	/	/	/	0%[176 µM]	/	/
Cc1c(Cl)cccc1NC(=O)c1cc(-c2ccccc2O)n[nH]1	?	?	1%	459%	8%	?
Cc1cc(C(=O)N/N=C/c2cc(Br)cc(Br)c2OC(=O)c2cccc(F)c2)n[nH]1	5.8µM*	5.8µM*	-27%	-9%	3.5µM*	?
Cn1c(=O)c2cc(NC(=O)CCc3cccnc3)ccc2n1Cc1cccc(C(F)(F)F)c1	?	18µM*	/	6%	/	/
CN(C)c1nccc(N(Cc2ccccc2)Cc2ccccc2)c1C#N	18µM*	29µM*	-9%	3.2µM*	-3%	?
Cc1cc(C)nc(Nc2ncc(O)n2-c2ccc(C)c(Cl)c2)n1	-9%	-1%	?	1%	11µM*	?
Cc1cccc(C)c1OCC(=O)N[C@@H](Cc1ccccc1)[C@@H](O)C[C@H](Cc1ccccc1)NC(=O)[C@H](C(C)C)N1CCCNC1=O	7.9µM*	19µM*	2%	-6%[57.4 µM]	?	/
COC(=O)c1[nH]c2ccc(C)cc2c1NC(=O)CN1CCN(C(=O)c2ccccc2)CC1	?	?	-4%	-22%	-3%	21µM*
Cc1cc(C)nc(NC(N)=NCCc2c[nH]c3ccccc23)n1	21µM*	9.2µM*	?	-13%	-27%	?
O=S(=O)(NCCc1csc(-c2cccnc2)n1)c1ccc(F)cc1	3%	-11%	-1%	5%	0%	-3%
Cc1cccc(NC(=O)Cn2c(=O)n(Cc3ccc4c(c3)OCO4)c(=O)c3oc4ccccc4c32)c1C	7.3µM*	7.3µM*	/	-35%	/	/
CC1(C)C(=O)N(Cc2ccccc2)[C@H]2CN(Cc3ccc(C(=O)O)cc3)C[C@H]2[S+]1(=O)[O-]	/	/	/	2%	/	/
O=C(c1nc2nc(-c3cccs3)cc(C(F)(F)F)n2n1)N1CCC2(CC1)OCCO2	/	/	/	4%	/	/
